Source: PubChem BioAssay (several laboratories)
Most compounds without a hit are left out; they make up all but 10% or so of the library.
bCat KO growth: beta-catenin-lacking colon tumor cell growth suppression. actives 1.5% (n = 140,000). viability, % at 10 µM. HCT116 beta-catenin knockout viability, CellTiter-Glo, 60 h; active compounds read low;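 active = viability at or under a set limit, the compound median less 4 SD, cut at about 6% in these data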
p97 inhibitor: human p97 ATPase inhibition | P55072 | actives 0.42% (n = 220,000) | inhibition, % at 8 µM | recombinant p97 ATPase, Kinase-Glo ATP luminescence, 3 h | AID 1481; in the data active = inhibition above about 15%
Target sequence (P55072 whole entry, looked up): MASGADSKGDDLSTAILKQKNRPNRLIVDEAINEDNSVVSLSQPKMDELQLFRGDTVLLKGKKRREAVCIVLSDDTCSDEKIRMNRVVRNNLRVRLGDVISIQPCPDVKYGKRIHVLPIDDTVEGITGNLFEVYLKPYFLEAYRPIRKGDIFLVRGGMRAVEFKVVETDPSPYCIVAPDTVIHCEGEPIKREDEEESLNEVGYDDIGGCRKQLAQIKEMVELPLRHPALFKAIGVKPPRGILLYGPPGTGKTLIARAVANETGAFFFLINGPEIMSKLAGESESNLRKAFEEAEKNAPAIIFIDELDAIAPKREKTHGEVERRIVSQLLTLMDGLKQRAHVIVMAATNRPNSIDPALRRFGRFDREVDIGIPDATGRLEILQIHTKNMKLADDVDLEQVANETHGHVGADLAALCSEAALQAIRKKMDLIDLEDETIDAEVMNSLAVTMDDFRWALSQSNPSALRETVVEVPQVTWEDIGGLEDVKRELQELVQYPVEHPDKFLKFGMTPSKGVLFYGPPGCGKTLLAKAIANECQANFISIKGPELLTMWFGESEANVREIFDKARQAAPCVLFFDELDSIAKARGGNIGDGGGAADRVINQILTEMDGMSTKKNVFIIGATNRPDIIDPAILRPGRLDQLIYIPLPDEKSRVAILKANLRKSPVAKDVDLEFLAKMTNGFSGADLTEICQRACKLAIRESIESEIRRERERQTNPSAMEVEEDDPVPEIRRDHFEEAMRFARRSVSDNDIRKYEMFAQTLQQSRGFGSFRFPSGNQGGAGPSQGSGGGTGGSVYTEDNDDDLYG
Insulin prom inh: TRM-6 insulin promoter activity inhibition | AID 1273 | actives 0.9% (n = 130,000) | TRM-6 cells (human fetal islet line), insulin promoter-eGFP reporter, imaging; reporter expression induced with tamoxifen | inhibition, % at 2 µM;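 active = inhibition above the mean plus 3 SD, with well images judged a real hit on visual review, cut at about 60% in these data, passing the limit was not always enough; inconclusive = inhibition over the cutoff but images rejected on review; inactive = inhibition not above the cutoff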
L major viab: inhibitors of Leishmania major promastigote growth | Leishmania major promastigotes, resazurin fluorescence viability | inhibition, % at 10 µM | actives 9% (n = 200,000) | AID 1063; in the data active = inhibition above about 50%;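 note: promastigotes grown with compound for 44 hours at 28 °C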
ROMK mod: modulators of human ROMK potassium channel; B-score at 10 µM; actives 2% (n = 130,000); P48048; Tet-inducible ROMK, thallium flux fluorescence; actives lie on both sides; AID 1918;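 active = signal ratio slope over the read window, or its plate-corrected B-score, at least 3 SD from the plate mean, either direction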;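 note: B-score of the F/F0 ratio slope over 7 to 12 s after thallium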
HCT116 PTEN-null: suppresses growth of cells with PTEN deletion; HCT116 PTEN-null viability, CellTiter-Glo, 60 h; active compounds read low; viability, % at 10 µM; actives 1.2% (n = 140,000);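 active = viability at or below a set limit, 4 SD under the median of all tested compounds, cut at about 3.7% in these data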;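 note: PTEN knockout HCT116 line with beta catenin targeted HCT116 as companion control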
Numbers stand for hits; i = inactive; ? = inconclusive; nt = no result shown.

SMILES | bCat KO growth | p97 inhibitor | Insulin prom inh | L major viab | ROMK mod | HCT116 PTEN-null
CCOc1ccc(N(C(=O)c2cnccn2)C(C(=O)NC2CCCCC2)c2ccc(O)cc2)cc1 (stereo unspecified) | nt | i | nt | i | i | nt
Cc1ccc(Cl)cc1NC(=S)NCc1cccn1C | i | i | i | 50.6 | i | i
Cc1ccc(C(=O)N/C(=C/c2ccc(-c3ccc(Br)cc3)o2)C(=O)NC2CCS(=O)(=O)C2)cc1 (stereo unspecified) | i | i | i | 69 | i | i
S=c1[nH]c(-c2ccc(Cl)cc2)cs1 | nt | i | i | 66.7 | 16.6 | nt
CN(CCOc1ccccc1)S(=O)(=O)c1ccc2oc3ccccc3c2c1 | i | i | i | 55 | nt | i
Cc1ccc(-n2[nH]c(C)c(C=Nc3ccc(S(=O)(=O)Nc4nccs4)cc3)c2=O)c(C)c1 | nt | i | nt | i | i | nt
COc1ccc(-c2csc(Cc3nnc4n3CCCCC4)n2)cc1OC | i | i | i | 60 | nt | i
CCOc1ccc(N(C(=O)/C=C/C(=O)Nc2cc(C)on2)C(C(=O)NC2CCCC2)c2ccccc2C)cc1 (stereo unspecified) | i | i | i | 87.0 | nt | i
COc1ccc(NC(=S)N2CCC(N(C)CC3CCCO3)CC2)cc1 (stereo unspecified) | i | i | i | 93 | i | i
CCOC(=O)C1CCCN(c2cc(NCCCO)c([N+](=O)[O-])c3nonc23)C1 (stereo unspecified) | i | i | i | i | i | i
CCCCOc1ccc(Cl)cc1CSc1nnc(CC)n1N | i | i | i | 88 | nt | i
c1ccc(-n2ncc3c(NCCN4CCCCC4)ncnc32)cc1 | i | i | nt | 98 | i | i
CCN(CC)Cc1c(O)ccc2occ(C(=O)c3ccc(OC)cc3)c12 | i | i | i | 87.8 | i | i
Cc1ccc(C)c(N2CCN(C(=S)NC3CCCCC3)CC2)c1 | i | i | i | 58 | i | i
CCN1CCN(CCCOc2ccc(Cl)cc2Br)CC1 | nt | i | nt | 96.0 | i | nt
C/C(=N/NC(=O)CN1CCN(S(=O)(=O)c2ccc(C)cc2)CC1)c1ccco1 | nt | i | nt | nt | nt | nt
CCOP(=O)(OCC)c1nc(-c2cccc3ccccc23)oc1NCCc1ccc(OC)cc1 | i | i | i | 97 | nt | i
C=CCc1cc(OC)ccc1OCCN(C)Cc1ccccc1 | nt | i | nt | i | i | nt
COc1cc(/C=C(\NC(=O)c2ccccc2)C(=O)N2CC3CC(C2)c2cccc(=O)n2C3)cc(OC)c1OC (stereo unspecified) | nt | i | nt | nt | i | nt
CCOc1ccccc1NC(=S)N1CCC(NC(=O)NC23CC4CC(CC(C4)C2)C3)CC1 | i | i | i | 60.2 | nt | i
Cc1ccccc1OCCNc1cc(N2CC(C)NC(C)C2)ccc1[N+](=O)[O-] (stereo unspecified) | nt | i | nt | 100 | i | nt
CC1(C)Cc2ccccc2C(/C(=N/O)C(N)=O)=N1 | i | i | i | 61 | i | i
O=C1c2cccc3cccc(c23)C(=O)N1CCN1CCN(CC(O)COCc2ccc(Cl)cc2)CC1 (stereo unspecified) | 3.1 | i | i | i | i | 2.7
CN(C)N1C(N)=C(C#N)C(c2cccc3ccccc23)C2=C1CC(c1ccccc1)CC2=O (stereo unspecified) | i | i | i | 96 | i | i
CC(=O)Nc1ccc(OS(=O)(=O)c2c(C)cc(C)cc2C)cc1 | nt | i | i | 80 | i | nt
SMILES | bCat KO growth | p97 inhibitor | Insulin prom inh | L major viab | ROMK mod | HCT116 PTEN-null
O=c1c2sccc2nc(SCc2ccc([N+](=O)[O-])cc2)n1Cc1ccccn1 | i | i | i | 63 | i | i
CCN1CCN(CCOc2cccc(Oc3ccccc3)c2)CC1 | nt | i | nt | 95 | i | nt
C=CCn1c(N)c(C(=O)OC(C)(C)C)c2nc3ccccc3nc21 | i | i | i | i | i | i
O=C(Nc1ccc(-c2cn3ccccc3n2)cc1)c1cccs1 | nt | i | nt | i | i | nt
CCN(CC)CC(O)COc1ccc2c(c1)c(C(C)=O)c(C)n2-c1ccccc1 (stereo unspecified) | i | i | i | 100 | nt | i
Cc1ccc(Oc2ncc(CN3CCOCC3)s2)cc1 | i | i | i | 77.4 | nt | i
CCC(C)c1ccc(NC(=O)c2cccs2)cc1 (stereo unspecified) | i | i | i | i | i | i
CC(=O)Nc1ccc(S(=O)(=O)Nc2cccc(NC(=O)c3ccco3)c2)cc1 | nt | i | nt | i | i | nt
Cc1cccc(OCC(=O)N2CCC(N3CCCCCC3)CC2)c1 | i | i | nt | 92 | i | i
COc1ccccc1C(=O)Nc1ccc(CN2CCCCC2)cc1 | i | i | i | i | nt | i
CCOC(=O)N1CCN(C(=O)CN(C2CCCCC2)S(=O)(=O)c2ccc(C)cc2)CC1 | i | i | i | i | nt | i
CCOc1ccc(NC(=O)COC(=O)c2cccnc2)cc1 | i | i | nt | i | nt | i
Cn1c(O)c(N=NC(=O)Cn2ccc(C(F)(F)F)n2)c2ccccc21 | i | i | i | 58 | nt | i
COc1ccc(CC(=O)OCc2cc3ccccc3[nH]c2=O)cc1 | i | i | nt | i | i | i
COc1ccc(NC(=O)NC2CCCCC2C)cc1 (stereo unspecified) | nt | i | nt | i | i | nt
O=C(CNC(=S)NC(=O)c1cccc([N+](=O)[O-])c1)c1ccccc1 | i | i | i | i | i | i
COCCSc1ccccc1C(=O)N1CCCC(C)C1 (stereo unspecified) | nt | i | nt | i | i | nt
COCCN1C=C(C(=O)OC)C(c2cc3c(cc2Br)OCO3)C(C(=O)OC)=C1 | i | i | i | 62.0 | nt | i
CN(C(=O)N1CCN(S(=O)(=O)c2ccccc2)CC1)c1ccccc1 | nt | i | i | i | i | nt
O=C(c1ccc(COc2ccccc2Br)o1)N1N=C(C(F)F)CC1(O)C(F)F (stereo unspecified) | i | i | i | i | nt | i
CCc1ccc(NC(=O)N(Cc2ccco2)C(C)c2cccs2)cc1 (stereo unspecified) | i | i | i | 70 | nt | i
CC1CCC(C(C)C)C(OCC(O)CNC(C)(C)C)C1 (stereo unspecified) | nt | i | nt | i | i | nt
Cc1ccc(O)c(NC(=O)c2cccc(NC(=O)c3ccco3)c2)c1 | i | i | i | 98 | i | i
COc1ccc(NC(=S)N2CCC(N(C)CC3CCCO3)CC2)cc1Cl (stereo unspecified) | i | i | i | 95 | i | i
CC(=O)Nc1ccc2nc(NC(=O)COc3cccc(C)c3)sc2c1 | nt | i | i | i | i | nt
Cc1ccc(C(=O)NCc2ccco2)cc1S(=O)(=O)Nc1cccc(Cl)c1 | i | i | i | i | i | i
COc1cc(CN2CCN(c3ccc(C)cc3)CC2)cc([N+](=O)[O-])c1O | i | i | i | 86 | nt | i
CC1(C)CC(c2nc(-c3ccc(Br)cc3)cs2)CCS1 (stereo unspecified) | i | i | nt | i | nt | i
O=S(=O)(c1cc(Cl)ccc1Cl)N1CCN(Cc2ccc3c(c2)OCO3)CC1 | i | i | nt | i | nt | i
CC(NC(=O)Cn1ncc(Cl)c(Cl)c1=O)C12CC3CC(CC(C3)C1)C2 (stereo unspecified) | 1.2 | i | i | 100 | i | 1.4
